Screens (PubChem BioAssay)
HIF activator = HIF pathway transcriptional activation | activation, % at 7.5 µM (by protocol) | AID 1910 | U2OS HRE-luciferase reporter, luminescence; normalized: DMSO 0%, desferrioxamine 100% | 300,000 tested, 0.32% active;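 active = mean activation of at least 10% of the iron chelator positive control signal, with at least half of replicates also reaching 10%; inconclusive = mean and replicate majority disagree about reaching 10%; inactive = mean and most replicates under 10%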
AHR activator = activators of human aryl hydrocarbon receptor | AHR-responsive luciferase reporter cells, luminescence | activation, % at 5 µM | 320,000 tested, 2.5% active | AID 2796; in the data active = activation above about 47%;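 also: 0% = vehicle wells and 100% = reference agonist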
Target sequence (P35869 whole entry, looked up): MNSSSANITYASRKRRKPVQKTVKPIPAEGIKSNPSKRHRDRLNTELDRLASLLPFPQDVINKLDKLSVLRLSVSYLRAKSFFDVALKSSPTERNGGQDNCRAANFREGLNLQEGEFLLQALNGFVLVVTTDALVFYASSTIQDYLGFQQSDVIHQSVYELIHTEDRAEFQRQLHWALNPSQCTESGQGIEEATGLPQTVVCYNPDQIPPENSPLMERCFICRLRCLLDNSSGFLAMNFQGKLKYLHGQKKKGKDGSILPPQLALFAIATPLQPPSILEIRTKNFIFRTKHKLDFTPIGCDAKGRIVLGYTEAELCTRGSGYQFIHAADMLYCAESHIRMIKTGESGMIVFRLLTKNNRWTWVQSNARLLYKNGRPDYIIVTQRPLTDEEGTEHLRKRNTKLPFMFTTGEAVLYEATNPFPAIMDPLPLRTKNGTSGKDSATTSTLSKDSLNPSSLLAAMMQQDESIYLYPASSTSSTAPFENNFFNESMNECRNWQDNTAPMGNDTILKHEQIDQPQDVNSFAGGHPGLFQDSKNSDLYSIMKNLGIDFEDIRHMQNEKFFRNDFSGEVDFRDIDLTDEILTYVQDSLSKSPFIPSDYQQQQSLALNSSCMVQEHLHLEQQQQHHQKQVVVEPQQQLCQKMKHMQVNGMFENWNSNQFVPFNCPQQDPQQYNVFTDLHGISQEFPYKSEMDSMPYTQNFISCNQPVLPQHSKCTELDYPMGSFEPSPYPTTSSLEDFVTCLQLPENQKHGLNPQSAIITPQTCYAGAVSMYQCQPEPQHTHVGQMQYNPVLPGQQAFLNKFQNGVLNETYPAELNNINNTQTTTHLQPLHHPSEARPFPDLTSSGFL
PolyA inh = blocks polyadenylation in yeast reporter cells. activity score, % at 12 µM. AID 1875. S. cerevisiae SKY197-pL101 polyadenylation reporter, beta-gal luminescence; efflux-impaired pdr1/pdr3 knockout yeast; score 100 = 6 SD above DMSO. 300,000 tested, 0.02% active;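 active = lowest replicate activity score at least 50, where 100 means six control SD above control mean; inconclusive = lowest score under 50 but half or more replicates reach 50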;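 also: yeast exposed to compound for 9 h at 30 °C; higher score means more reporter readthrough which indicates perturbed polyadenylation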
pCIP destab = p/CIP protein destabilization. F442A p/CIP-EGFP cells, EGFP fluorescence, 16 h. decrease of EGFP signal, % at 10 µM. 290,000 tested, 0.01% active. AID 1984;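 active = EGFP signal decrease of at least 30% at 10 µM or well 3 SD below plate mean, unless failing retest; inactive = the rest, including hits failing retest or dose response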
Platelet DG rel = platelet dense granule release activity; inhibition, %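 (compounds screened at 7.5 µM in platelet-rich plasma)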; human platelet-rich plasma, SFLLRN dense granule ATP release, luminescence; 300,000 tested, 0.22% active;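 active = mean replicate score, as percent of positive control, at or above 50; inconclusive = mean below 50 but at least one replicate at or above 50; inactive = mean and every replicate below 50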
Active calls of the source: *; u = inconclusive; x = not tested or not shown. A selection: hits, their analogues and other compounds. The true share with any hit is near 2.8%.

SMILES	HIF activator	AHR activator	PolyA inh	pCIP destab	Platelet DG rel
Cc1cccc(C)c1-n1c(C)nn(CC2CC2)c1=O	0.1	2.3	9.2	-2.3	-0.1
O=C(NCC1OCCc2ccccc21)c1cc(COc2c(F)cccc2F)on1 (centres undefined)	0.8	4.3	-4.1	1.9	4.7
CCOc1[nH]n(-c2ccccc2)c(=O)c1C=NCc1cccnc1	-0.2	59.4*	9.1	6.7	-5.4
CC(=O)Nc1ccc(NC(=O)[C@@H](NC(=O)c2ccccc2F)C(C)C)cc1	0.6	1.6	-1.8	-12.5	2.0
O=C(Nc1nccs1)c1ccc(Br)o1	1.0	57.5*	-12.6	0.3	6.4
COc1ccc(Cl)cc1NC(=O)c1noc2c1CCCC2	0.2	22.2	-5.5	0.6	-0.3
Cc1noc(C)c1C(=O)N(CC(=O)Nc1ccc(Cl)c(C(F)(F)F)c1)Cc1ccco1	x	2.3	x	x	x
CCn1c2ccccc2c2cc(NC(=O)CSc3nnc(-c4ccc(OC)cc4)n3N)ccc21	-0.7	48.5*	-3.8	1.3	-7.0
CCOCCCNC(=O)c1cc2c(-c3ccc(Cl)cc3)nn(C)c2s1	x	56.1*	19.7	2.0	17.3
Cc1cccc(NC(=O)CC2C(=O)NCCN2C(=O)Nc2ccc(Cl)cc2)c1 (centres undefined)	-0.5	x	-22.9	-16.7	0.8
COc1ccc(-c2csc(Nc3ccccc3)[n+]2CC(O)c2ccc([N+](=O)[O-])cc2)cc1 (centres undefined)	2.1	47.3*	-10.9	5.8	3.1
Cn1c(CNC(=O)c2ccccc2F)cc2ccccc21	0.4	49.5*	3.6	3.8	0.5
COc1ccccc1NC(=O)c1csc2c1CCC(C)C2 (centres undefined)	3.4	54.9*	-12.5	-10.6	-4.2
CCOc1ccc(S(=O)(=O)/N=C(/Nc2ccc(OC)cc2)c2ccccc2)cc1	1.4	0.3	-6.0	-3.2	0.5
Cc1cc(C(=O)CSc2ccc3c(c2)OCCO3)c(C)n1C1CC1	2.2	2.5	5.6	4.9	-5.8
CC(=O)N(C(C)=O)c1nc(-c2ccccc2)cn1/N=C/c1cccc([N+](=O)[O-])c1	0.0	48.7*	-30.3	5.3	24.8
Cc1sc(NC(=O)Cc2ccc3c(c2)OCO3)nc1-c1ccc2c(c1)CCN2C(=O)c1cccc(F)c1	-1.7	73.0*	10.3	-3.2	7.0
Cc1ccc2nc(SC(C)C(=O)N3CCCCC3)[nH]c2c1 (centres undefined)	2.7	42.8	-6.2	6.5	-2.8
CCn1nc(C)c(CNC(=O)Nc2ccc3c(c2)OCO3)c1C	2.5	68.0*	-0.7	11.3	-0.7
O=C(Nc1cccc2ccccc12)/C(Cl)=C/c1ccccc1	1.5	67.6*	-20.2	-1.3	-3.9
COc1ccc(C2=NN(C(=O)CSC3=NN4CCCC(=O)N=C4S3)C(c3cccc(OC)c3OC)C2)cc1 (centres undefined)	-0.5	-1.7	-10.9	-19.7	74.0*
Cc1nn(-c2ccccc2)c2nc(Cl)c(C(=O)O)cc12	-0.1	0.1	18.4	-6.8	4.0
CC(=O)NC(Cc1cccc(F)c1)C(=O)NC1CCN(c2nnnn2-c2ccccc2)CC1 (centres undefined)	-0.4	2.8	-13.9	-7.7	1.3
O=C(COC(=O)C1CCCCC1)Nc1cc([N+](=O)[O-])ccc1F	0.2	-0.7	1.4	4.0	11.9
c1cc(Nc2ncnc3sc4c(c23)CCC4)ccn1	0.5	-0.2	4.9	-2.6	3.0
SMILES	HIF activator	AHR activator	PolyA inh	pCIP destab	Platelet DG rel
COc1ccc(OCC(=O)N/N=C(\C)c2cccs2)cc1	0.1	9.5	-11.5	-4.0	4.5
O=C1NC(N2CCOCC2)=N/C1=C/c1ccc2c(c1)OCO2	-0.3	54.0*	-3.5	3.1	6.0
O=c1c(-c2ccc(Br)cc2)[n+]([O-])c2ccccc2n1OCc1ccccc1	0.2	3.7	-0.1	-6.2	23.9
COc1cc(-c2nc3ccc4ccccc4c3c3c2CCC3)cc(OC)c1O	0.0	5.4	1.9	2.4	-2.3
Cc1nc2ccc(Cl)cc2nc(C)/c1=N\O	2.3	57.8*	2.3	-6.9	-13.3
COc1ccc(S(=O)(=O)Nc2c(O)ccc3ccccc23)cc1OC	-0.1	60.5*	-2.1	x	-3.5
O=Cc1ccc(C(=O)OCC(=O)NC(=O)Nc2ccccc2F)cc1	x	1.3	x	x	x
Cc1ccccc1NC(=S)c1nc2ccccc2[nH]1	2.4	47.0*	-30.7	-3.7	2.3
CC(C)C/C=C1\CCc2c([nH]c3ccccc23)C1=O	1.6	63.6*	-20.2	-9.1	-7.0
COc1cccc(/C=N\NC(=O)c2sc(N)nc2C)c1OC	0.1	59.7*	-7.9	-2.3	-3.8
O=C(COc1ccc2c(c1)oc(=O)c1ccccc12)NC(Cc1ccc(Cl)cc1)C(=O)O (centres undefined)	0.1	1.4	-18.5	5.6	-2.2
COc1cccc(C(C[N+](=O)[O-])c2c(C)[nH]n(-c3ccccc3)c2=O)c1 (centres undefined)	55.1*	3.9	-21.4	-6.3	16.7
CCOC(=O)c1[nH]cnc1N=Nc1c(O)ccc2ccccc12	37.8*	6.3	-10.5	-7.4	6.1
CC(=O)OCC(OC(C)=O)C(OC(C)=O)C(OC(C)=O)C(=O)Nc1cccc(C)c1 (centres undefined)	-0.1	4.0	-8.6	-3.7	-35.8
CC(C)CN(CCC(=O)O)CC(C)C	0.6	-1.3	7.4	5.5	7.9
O=c1c2ccccc2nc(COc2ccccc2)n1/N=C/c1ccc(O)cc1O	60.6*	0.7	-16.3	-13.8	4.2
O=C(COc1ccccc1)Nc1nc(-c2cccnc2)cs1	x	54.9*	x	x	x
COc1ccc(C(=O)Nc2c(O)ccc3ccccc23)cc1OC	-0.4	53.1*	6.6	x	4.0
CCc1ccc(S(=O)(=O)/N=C2\C=C(Nc3ccc(O)cc3)C(=O)c3ccccc32)cc1	-7.3	16.0	-20.0	12.2	13.6
Cc1ccccc1-c1nnc(-c2ccc(Cl)cc2)o1	3.1	54.1*	-22.6	-25.0	-0.6
Cc1[nH]c2ccccc2c1/C=N/Nc1ccc(F)cc1F	x	78.4*	x	0.8	x
CCOC(=O)C(C)/C(C)=N/NC(N)=S (centres undefined)	-0.2	1.6	-10.0	5.1	-14.8
COc1cccc(NC(=O)C(=O)NCc2ccncc2)c1	2.8	53.2*	5.7	-10.9	6.3
c1ccc2c(c1)OCCOCCOc1ccccc1OCCOCCO2	0.0	64.2*	8.8	-14.1	1.4
C=CCn1c(C)nnc1SCC(=O)c1[nH]c(C)c(C(C)=O)c1C	0.1	40.7	2.6	13.4	1.7
SMILES	HIF activator	AHR activator	PolyA inh	pCIP destab	Platelet DG rel
CCn1c(C)cc(/C=C2\NC(=O)N(Cc3ccccc3)C2=O)c1C	-0.4	70.3*	-20.5	-2.7	5.6
Cn1c(-c2ncc(F)cc2F)cc2onc(-c3c(F)cccc3Cl)c2c1=O	x	50*	x	x	x
Cc1ccc(Nc2nc(NCCCN3CCOCC3)nc(N)c2[N+](=O)[O-])cc1	-29.9	9.7	7.2	-10.0	-7.1
Cc1cc(C(=O)NN=C(Cc2ccccc2)Cc2ccccc2)c(C)o1	1.2	57.7*	5.2	-7.3	-6.4
CCc1ccc2nc(N(CCN(C)C)C(=O)/C=C/c3cccs3)sc2c1	-0.1	12.3	1.0	0.7	0.3
CC(C)=C(NC(=O)c1ccccc1)C(=O)N/N=C/c1ccc(O)cc1	0.8	5.4	-5.9	2.4	u
Cc1ccc(C(=O)Nc2cc(Cl)ccc2-n2cncn2)o1	0.1	58.3*	-2.4	x	4.4
COC(=O)N/N=C/c1cn(CCCOc2ccccc2)c2ccccc12	1.0	17.8	-15.4	1.3	1.2
O=c1[nH]c2ccc(NC(=S)Nc3ccccc3Cl)cc2[nH]1	-0.1	0.4	-8.9	-13.8	53.9*
COc1ccccc1C(=O)NNC(=S)NC(=O)c1ccco1	0.3	20.5	-3.7	-20.7	-2.9
